The record followed here is PubChem BioAssay AID894 (National Center for Advancing Translational Sciences (NCATS), 2007).

Where “and” joins values, the source holds several entries; their conditions need not be identical. Equal entries are not always repeated. Out of some 150,000 compounds screened, about 6,500 (4.3%) were called active. About 12% were inconclusive and are not listed. Only a selection was taken, and actives are over-represented in it overall. Unmarked numbers belong to inactive results. The call rests on the fitted dose curve; in most records, active means well fitted inhibition curve with a large enough effect (not every such curve was filed as active); inconclusive means small, poorly fitted or top-dose-only effect, or another doubt; inactive means no such curve, though single readings can be large or run the other way.
On the % scale 0 is the no-effect control and ±100 the full control effect; potency means the concentration at half of the fitted maximal effect.

Sequence of 15-hydroxyprostaglandin dehydrogenase [NAD(+)] (Homo sapiens) (P15428 whole entry, looked up): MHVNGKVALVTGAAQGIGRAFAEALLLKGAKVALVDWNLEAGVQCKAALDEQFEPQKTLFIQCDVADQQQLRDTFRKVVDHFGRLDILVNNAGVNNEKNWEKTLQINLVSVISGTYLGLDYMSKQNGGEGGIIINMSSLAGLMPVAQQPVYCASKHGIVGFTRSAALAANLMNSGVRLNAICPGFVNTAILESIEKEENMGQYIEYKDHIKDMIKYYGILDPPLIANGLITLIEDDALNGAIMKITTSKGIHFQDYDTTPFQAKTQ

The target of this test is 15-hydroxyprostaglandin dehydrogenase [NAD(+)] (Homo sapiens) (UniProt P15428). The experiment in a line: qHTS Assay for Inhibitors of HPGD (15-Hydroxyprostaglandin Dehydrogenase). Particulars: purified HPGD, NADH fluorescence kinetic, PGE2 substrate; activity change, negative = inhibition: active compounds read low. From the text:
Human 15-Hydroxyprostaglandin dehydrogenase (HPGD) catalyzes the inactivation of prostaglandin E2, and plays a major role in cancer biology by antagonizing the oncogenic potential of cyclooxygenase type 2 (COX2). Assays are available, based on absorbance/fluorescence increase of NADH with the substrate 15-OH prostaglandin E2. References 1. Myung SJ, Rerko RM, Yan M, Platzer P, Guda K, Dotson A, Lawrence E, Dannenberg AJ, Lovgren AK, Luo G, Pretlow TP, Newman RA, Willis J, Dawson D, Markowitz SD. 15-Hydroxyprostaglandin dehydrogenase is an in vivo suppressor of colon tumorigenesis. […] 2. Yan M, Rerko RM, Platzer P, Dawson D, Willis J, Tong M, Lawrence E, Lutterbaugh J, Lu S, Willson JK, Luo G, Hensold J, Tai HH, Wilson K, Markowitz SD. 15-Hydroxyprostaglandin dehydrogenase, a COX-2 oncogene antagonist, is a TGF-beta-induced suppressor of human gastrointestinal cancers. Proc Natl Acad Sci U S A. 2004 Dec 14;101(50):17468-73. 3. Yang L, Amann JM, Kikuchi T, Porta R, Guix M, Gonzalez A, Park KH, Billheimer D, Arteaga CL, Tai HH, Dubois R, Carbone DP, Johnson DH. Inhibition of Epidermal Growth Factor Receptor Signaling Elevates 15-Hydroxyprostaglandin Dehydrogenase in Non-Small-Cell Lung Cancer. Cancer Res. 2007 Jun 15;67(12):5587-5593. Inhibition of HPGD activity was screened by utilizing prostaglandin as an electron donor and NAD+ as an electron acceptor/cofactor. An increase in the fluorescence intensity due to conversion of NAD+ to NADH was used to measure the enzyme activity. NIH Chemical Genomics Center [NCGC] Structural Genomics Consortium [SGC]
Buffer: 50 mM Tris-HCl, 0.01% Tween 20, pH 8. Enzyme Buffer: 50 mM Tris-HCl, 0.5 mM NAD+ and 0.01% Tween 20, pH 8. Reagents/Controls: Buffer in columns 3 and 4 as negative control (no enzyme). Substrate/cofactor solution: 1 mM NAD+ and 30 uM prostaglandin (Sigma, prostaglandin E2, # P5640) final concentrations dispensed throughout the plate. Enzyme: 20 nM HPGD final concentration in columns 1, 2, 5-48. Column 1 and 2 is neutral (100% activity). A titration of control inhibitor GW5074 (G6416 Sigma-Aldrich, St. Louis, MO) top concentration 10 mM in DMSO, then 1:2 dilution for a total of 16 concentrations in duplicate) was pin-transferred into column 2. Assay Steps: Three uL of enzyme were dispensed to 1536-well Greiner black solid bottom plates. Compounds and control inhibitor (23 nL) were transferred via Kalypsys PinTool. The plates were incubated for 15 min at room temperature, and then 1 uL of substrate/cofactor solution was added to start the reaction. The plates were immediately transferred to and read 5 times every 30 seconds on ViewLux High-throughput CCD imager (Perkin-Elmer) using 360 nm excitation and 450 nm emission fluorescence protocol. The fluorescence intensity difference between the last and the first time points was used to compute reaction progress.
For orientation: qHTS replaces the single test concentration by a dilution series.
Consider `Cc1nnc(SCC(=O)NCc2cccs2)[nH]c1=O`, for which the activity change, negative = inhibition is -0.933%.
Turning to `CCOC(=O)c1nnn(-c2nonc2OC)c1-c1ccccc1`, the Potency was 8.91 µM (active).
As to `CC(C)c1ccc(Nc2ncccc2C#N)cc1`, the Potency is 25.1 µM (active).
In the case of `C/C=C/c1ccc(OCCOc2ccc(C=O)cc2OC)c(OC)c1`, the activity change, negative = inhibition was -16.6%.
As for `COc1ccc(/C=C(\C#N)C(=O)NCCCn2ccnc2)cc1`, the activity change, negative = inhibition is -18.4%.
For `CCN(CC)S(=O)(=O)c1cccc(C(=O)Nc2ccccc2)c1`, the activity change, negative = inhibition is 0.0347%.
`CCOC(=O)c1sc(NC(=O)CSc2nnc(-c3ccco3)o2)c(C(=O)OCC)c1C`: the activity change, negative = inhibition is -18.6%.
Regarding `C#CCNc1nc(C(C)C)nc2c1nnn2Cc1ccccc1F`, the activity change, negative = inhibition is -2.63%.
In the case of `Cc1ccc(-n2c(SCC(=O)Nc3ncc(Cl)cc3Cl)nc3ccccc32)cc1`, the activity change, negative = inhibition is -16.1%.
`COc1cc(C(=S)N2CCOCC2)cc(OC)c1OC(=O)c1cc([N+](=O)[O-])cc([N+](=O)[O-])c1`: the activity change, negative = inhibition was -12%.
On to `Cc1nnc(-c2ccc(Oc3ccc(C)c(C)c3)c([N+](=O)[O-])c2)o1`, for which the Potency is 10 µM (active).
For `N#Cc1c(NC(=O)c2ccc(N3CCOCC3)c([N+](=O)[O-])c2)sc2c1CCCC2`, the activity change, negative = inhibition was -10.9%.
Consider `COc1ccc(C2CC(=O)n3c(nc4ccccc43)S2)cc1OC` (configuration not stated), for which the activity change, negative = inhibition is -12.6%.
On the same count and under the same terms, the figure for `CCC1C=C(c2ccccc2)C=CN=C1N(CC)CC` (configuration not stated) is -4.96%; for `C/C(=N/NC(=O)CSc1ccccn1)c1ccc([N+](=O)[O-])cc1` it is -12.7%.
As for `O=[N+]([O-])c1cccc(S(=O)(=O)N2CCCCCC2)c1`, the activity change, negative = inhibition was -12%.
As for `CC1(C)CCc2nc(SCc3ccccc3)c(C#N)cc2C1`, the activity change, negative = inhibition was -11%.
In the case of `NC1CCN(O)C1=O` (configuration not stated), the activity change, negative = inhibition was -4.5%.
As for `COc1ccc(/C=N/NC(=O)c2ccccc2)cc1OS(=O)(=O)c1ccccc1`, the activity change, negative = inhibition was -15.2%.
`CC(C)CNC(=O)CC(NCC(C)C)C(=O)O` (configuration not stated): the activity change, negative = inhibition was -6.89%.
As for `C=CCNC(=O)c1csc(-c2ccccc2)n1`, the Potency was 15.8 µM (active).
Consider `CC(=O)Nc1ccc(S(=O)(=O)NC(C)C(=O)OCC(=O)NC2CCCC2)cc1` (configuration not stated), for which the activity change, negative = inhibition is -4.32%.
On to `Cc1cc(C(=O)NNC(=S)Nc2ccccc2C)cs1`, for which the activity change, negative = inhibition was -17.5%.
Take `Cc1ccc(C(C)NC(=O)Cn2nc(C)c([N+](=O)[O-])c2C)cc1` (configuration not stated): the activity change, negative = inhibition is -5.59%.
`COCc1c(C(=O)N/N=C/C2CC=CCC2)nnn1-c1nonc1N` (configuration not stated): the activity change, negative = inhibition was -10.3%.
Take `Cc1nn(C)cc1/C=C1\CCC/C(=C\c2cn(C)nc2C)C1=O`: the activity change, negative = inhibition was -27.5%.
Consider `COc1cc2ccccc2cc1C(=O)Nc1ccc(S(=O)(=O)Nc2cc(C)on2)cc1`, for which the Potency is 20 µM (active).
With `CCN(C(=O)COC(=O)c1cc(NS(=O)(=O)c2ccc(Cl)c([N+](=O)[O-])c2)ccc1O)C1CCCCC1`, the activity change, negative = inhibition was -7.74%.
As to `Cn1nnc2cc(C(=O)NCCC3=CCCCC3)ccc21`, the activity change, negative = inhibition was -28.7%.
As to `COc1cc(NC(=O)Nc2ccc(C)cc2)cc([N+](=O)[O-])c1`, the activity change, negative = inhibition is -10.2%.
As for `Cc1ccc(Cc2c(C)nc3nc(SCC(=O)NCCN4CCOCC4)nn3c2C)cc1`, the activity change, negative = inhibition was -11.4%.
`Cn1ncc2c(Nc3cccc4ccccc34)ncnc21`: the activity change, negative = inhibition was -9.06%.
`COCCNC(=S)N/N=C/c1c(C)[nH]c2ccccc12`: the activity change, negative = inhibition was -19.3%.
With `CCc1nnc(NS(=O)(=O)c2ccc(NS(=O)(=O)c3ccccc3)cc2)s1`, the activity change, negative = inhibition is 2.28%.
For the molecule `O=C(CSc1nnc(Nc2ccccc2)s1)Nc1cccnc1Cl`, the activity change, negative = inhibition is -3.17%.
In the case of `CC(=O)Nc1ccn(Cc2c(F)cccc2Cl)n1`, the activity change, negative = inhibition was -0.326%.
For `COc1ccc(C(C(=O)NC2CCCCC2)N(C(=O)CCl)c2ccccc2Cl)cc1` (configuration not stated), the activity change, negative = inhibition was -4.95%.
Regarding `C=CCn1c(SCc2ccc(Cl)c(Cl)c2)nnc1C(CO)NC(=O)c1ccc(OC)cc1` (configuration not stated), the activity change, negative = inhibition was -18.7%.
On to `O=C(/C=C/c1ccc(Cl)cc1Cl)NCc1ccco1`, for which the Potency was 15.8 µM (active).
For the molecule `c1ccc(CSc2nnc(-c3ccco3)c(-c3ccco3)n2)cc1`, the Potency was 4.47 µM (active).
Turning to `O=C(Nc1ccn(Cc2ccccc2)n1)c1n[nH]c([N+](=O)[O-])c1Cl`, the Potency was 28.2 µM (active).
Same read-out and setting: the figure for `COc1cccc(NC(=S)NCc2ccco2)c1` is 11.2 µM (active).
As to `Nc1nnc(SCCN2C(=O)c3ccccc3S2(=O)=O)s1`, the activity change, negative = inhibition was -12.2%.
For `CC(O)c1nc2ccccc2n1Cc1ccc([N+](=O)[O-])cc1` (configuration not stated), the activity change, negative = inhibition is -6.78%.
On the same count and under the same terms, the figure for `COCCNC(=O)c1ccccc1NS(=O)(=O)c1ccc(C)c([N+](=O)[O-])c1` is 1.9%.
As for `Cc1noc(C)c1S(=O)(=O)N1CCCC(C(=O)Nc2nccs2)C1` (configuration not stated), the Potency was 35.5 µM (active).
In the case of `COC(=O)C(C(=O)OC)C1c2ccccc2C=C(C2CC2)N1C(=O)OC` (configuration not stated), the activity change, negative = inhibition is -11% and -4.45%.
